# In the supplement of paper PMC8728848:
# This excerpt belongs to a sample that is enriched for the strongest signals.
# What was measured:
# Assay in all cases: glycan array binding signal (z-score within array); higher = stronger binding
# Settings in all cases: glycan notation: IUPAC condensed, linker removed
# [1] = target: Fuc(a1-2)Gal(b1-4)GlcNAc(b1-3)Gal(b1-4)GlcNAc
# Procedure, shortened: (§1)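 Glycan array data were curated from 3228 arrays in the Consortium for Functional Glycomics database and kept only where the protein sequence was available. Glycan names were converted to IUPAC-condensed notation, and columns mapping to the same glycan were averaged. The binding signal is a within-array Z-score, averaged across arrays of the same protein sequence at different concentrations or buffers and across linkers. Negative Z-scores can be read as non-binding.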
# [2] = target: Fuc(a1-2)Gal(b1-4)GlcNAc(b1-3)[Fuc(a1-2)Gal(b1-4)GlcNAc(b1-6)]GalNAc
# Procedure, shortened: as §1
# [3] = target: Fuc(a1-2)Gal(b1-4)[Fuc(a1-3)]GlcNAc(b1-2)Man(a1-3)[Fuc(a1-2)Gal(b1-4)[Fuc(a1-3)]GlcNAc(b1-2)Man(a1-6)]Man(b1-4)GlcNAc(b1-4)GlcNAc
# Procedure, shortened: as §1
# [4] = target: Fuc(a1-2)Gal(b1-4)[Fuc(a1-3)]GlcNAc(b1-2)[Fuc(a1-2)Gal(b1-4)[Fuc(a1-3)]GlcNAc(b1-4)]Man(a1-3)[Fuc(a1-2)Gal(b1-4)[Fuc(a1-3)]GlcNAc(b1-2)Man(a1-6)]Man(b1-4)GlcNAc(b1-4)GlcNAc
# Procedure, shortened: as §1
# [5] = target: Fuc(a1-2)Gal(b1-4)[Fuc(a1-3)]GlcNAc(b1-3)Gal(b1-4)[Fuc(a1-3)]GlcNAc(b1-3)Gal(b1-4)[Fuc(a1-3)]GlcNAc
# Procedure, shortened: as §1
# [6] = target: Fuc(a1-2)Gal(b1-4)[Fuc(a1-3)]GlcNAc(b1-3)GalNAc
# Procedure, shortened: as §1
# [7] = target: Fuc(a1-2)[Gal(a1-3)]Gal(b1-4)[Fuc(a1-3)]Glc
# Procedure, shortened: as §1
# [8] = target: Fuc(a1-2)[Gal(a1-4)]Gal(b1-4)GlcNAc
# Procedure, shortened: as §1
# [9] = target: Fuc(a1-2)[GalNAc(a1-3)]Gal
# Procedure, shortened: as §1
# [10] = target: Fuc(a1-2)[GalNAc(a1-3)]Gal(b1-4)Glc
# Procedure, shortened: as §1
# [11] = target: Fuc(a1-2)[GalNAc(a1-3)]Gal(b1-4)[Fuc(a1-3)]GlcNAc
# Procedure, shortened: as §1
# [12] = target: Fuc(a1-3)[Gal3S(b1-4)]GlcNAc6S
# Procedure, shortened: as §1
# [13] = target: Gal(a1-3)Gal(b1-4)Glc
# Procedure, shortened: as §1
# [14] = target: Gal(a1-4)Gal(b1-4)GlcNAc(b1-3)Gal(b1-4)Glc
# Procedure, shortened: as §1
# [15] = target: Gal(b1-3)GalNAc(a1-3)[Fuc(a1-2)]Gal(b1-4)Glc
# Procedure, shortened: as §1
# [16] = target: Gal(b1-3)GlcNAc(b1-2)Man(a1-3)[GlcNAc(b1-4)][Gal(b1-3)GlcNAc(b1-2)Man(a1-6)]Man(b1-4)GlcNAc(b1-4)GlcNAc
# Procedure, shortened: as §1
# [17] = target: Gal(b1-4)GalNAc(b1-3)[Fuc(a1-2)]Gal(b1-4)GlcNAc
# Procedure, shortened: as §1
# [18] = target: Gal(b1-4)GlcNAc(b1-2)Man(a1-3)Man(b1-4)GlcNAc(b1-4)GlcNAc
# Procedure, shortened: as §1
# [19] = target: Gal(b1-4)GlcNAc6P
# Procedure, shortened: as §1
# [20] = target: Gal(b1-6)Gal
# Procedure, shortened: as §1
# [21] = target: Gal3S(b1-4)Glc
# Procedure, shortened: as §1
# [22] = target: Gal3S(b1-4)[Fuc(a1-3)]Glc6S
# Procedure, shortened: as §1
# [23] = target: Gal6S(b1-4)GlcNAc6S
# Procedure, shortened: as §1
# [24] = target: GalNAc(b1-4)Gal(b1-4)Glc
# Procedure, shortened: as §1
# [25] = target: GalNAc6S(b1-4)GlcNAc
# Procedure, shortened: as §1
# [26] = target: GlcNAc(a1-4)Gal(b1-4)GlcNAc(b1-3)Gal(b1-4)[Fuc(a1-3)]GlcNAc(b1-3)Gal(b1-4)[Fuc(a1-3)]GlcNAc
# Procedure, shortened: as §1
# [27] = target: GlcNAc(b1-3)[GlcNAc(b1-4)][GlcNAc(b1-6)]GlcNAc
# Procedure, shortened: as §1
# [28] = target: Man(a1-2)Man(a1-2)Man(a1-6)[Man(a1-3)]Man
# Procedure, shortened: as §1
# [29] = target: Neu5Ac(a2-3)Gal(b1-3)GlcNAc(b1-3)Gal(b1-3)GlcNAc
# Procedure, shortened: as §1
# [30] = target: Neu5Ac(a2-3)Gal(b1-3)GlcNAc6S
# Procedure, shortened: as §1
# [31] = target: Neu5Ac(a2-3)Gal(b1-3)[Neu5Ac(a2-6)]GlcNAc(b1-3)[Fuc(a1-3)[Gal(b1-4)]GlcNAc(b1-6)]Gal(b1-4)Glc
# Procedure, shortened: as §1
# [32] = target: Neu5Ac(a2-3)Gal(b1-4)GlcNAc(b1-2)Man
# Procedure, shortened: as §1
# [33] = target: Neu5Ac(a2-3)Gal(b1-4)[Fuc(a1-3)]GlcNAc(b1-3)Gal(b1-4)[Fuc(a1-3)]GlcNAc(b1-3)Gal(b1-4)[Fuc(a1-3)]GlcNAc
# Procedure, shortened: as §1
# [34] = target: Neu5Ac(a2-3)Gal(b1-4)[Fuc(a1-3)]GlcNAc(b1-3)GalNAc
# Procedure, shortened: as §1
# [35] = target: Neu5Ac(a2-6)Gal(b1-4)GlcNAc(b1-3)Gal(b1-4)GlcNAc(b1-3)Gal(b1-4)GlcNAc
# Procedure, shortened: as §1
# [36] = target: Neu5Ac(a2-6)Gal(b1-4)GlcNAc(b1-6)GalNAc
# Procedure, shortened: as §1
# [37] = target: Neu5Ac(a2-8)Neu5Ac(a2-3)Gal(b1-3)GalNAc(b1-4)[Neu5Ac(a2-8)Neu5Ac(a2-3)]Gal(b1-4)Glc
# Procedure, shortened: as §1
# [38] = target: Neu5Ac(b2-6)GalNAc
# Procedure, shortened: as §1
# [39] = target: Neu5Ac9Ac(a2-3)Gal(b1-3)GlcNAc
# Procedure, shortened: as §1
binder,measurement,setting,value
"OrfX (Escherichia coli), Q9X4B6_ECOLX (protein) MIKIARIAVTLGLLSSLGAQAYAAGLVVNDNDLRNDLAWLSDRGVIHLSLSTWPLSQEEIARALKKAKPSYSSEQVVLARINQRLSALKADFRVTGYTSTDQPGTPQGFGQTQPADNSLGLAFNNSGEWWDVHLQGNVEGGERISNGSRFNANGAYGAVKFWNQWLSFGQVPQWWGPGYEGSLIRGDAMRPMTGFLMQRAEQAAPETWWLRWVGPWQYQISASQMNQYTAVPHAKIIGGRFTFTPFQSLELGASRIMQWGGEGRPQSFSSFWDGFTGHDNTGTDNEPGNQLAGFDFKFKLEPTLGWPVSFYGQMVGEDESGYLPSANMFLGGVEGHHGWGKDTVNWYVEAHDTRTNMSRTNYSYTHHIYKDGYYQQGYPLGDAMGGDGQLIAGKVELITEDNQRWSTRLVYAKVNPENQSINKAFPHADTLKGLQLGWSGDVYQSVRLNTSLWYTNANNSDSDDVGASAGIEIPFSL",glycan array binding signal (z-score),[1],-0.191
same,glycan array binding signal (z-score),[2],0.429
same,glycan array binding signal (z-score),[3],0.202
same,glycan array binding signal (z-score),[4],-0.108
same,glycan array binding signal (z-score),[5],-0.02
same,glycan array binding signal (z-score),[6],4.3
same,glycan array binding signal (z-score),[7],-0.132
same,glycan array binding signal (z-score),[8],-0.32
same,glycan array binding signal (z-score),[9],-0.116
same,glycan array binding signal (z-score),[10],-0.196
same,glycan array binding signal (z-score),[11],0.042
same,glycan array binding signal (z-score),[12],2.97
same,glycan array binding signal (z-score),[13],-0.261
same,glycan array binding signal (z-score),[14],-0.181
same,glycan array binding signal (z-score),[15],-0.182
same,glycan array binding signal (z-score),[16],0.214
same,glycan array binding signal (z-score),[17],-0.145
same,glycan array binding signal (z-score),[18],-0.266
same,glycan array binding signal (z-score),[19],0.611
same,glycan array binding signal (z-score),[20],0.048
same,glycan array binding signal (z-score),[21],0.076
same,glycan array binding signal (z-score),[22],2.79
same,glycan array binding signal (z-score),[23],2.74
same,glycan array binding signal (z-score),[24],0.667
same,glycan array binding signal (z-score),[25],-0.318
same,glycan array binding signal (z-score),[26],10.6
same,glycan array binding signal (z-score),[27],11.2
same,glycan array binding signal (z-score),[28],-0.231
same,glycan array binding signal (z-score),[29],-0.096
same,glycan array binding signal (z-score),[30],-0.301
same,glycan array binding signal (z-score),[31],-0.357
same,glycan array binding signal (z-score),[32],7.89
same,glycan array binding signal (z-score),[33],-0.34
same,glycan array binding signal (z-score),[34],7.1
same,glycan array binding signal (z-score),[35],-0.288
same,glycan array binding signal (z-score),[36],3.4
same,glycan array binding signal (z-score),[37],-0.409
same,glycan array binding signal (z-score),[38],-0.166
same,glycan array binding signal (z-score),[39],-0.162
